Screens from PubChem.
Only some compounds are listed: those with a hit (about 7.8% of all), similar ones and a draw of the others.
HCMV inh: human cytomegalovirus inhibition; activity change, negative = inhibition, % at 57.5 µM; 4.5% of 410,000 active; HFF cells, HCMV-luciferase reporter, 72 h; stronger effect = lower value; AID 1259415; in the data active = activity change below about -60%; inconclusive = no clear call, values can overlap the other calls; inactive = above about -39%
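Two-dose cell screen: HFF monolayers treated with compounds and infected with luciferase-expressing HCMV at 1 PFU/cell, 72 h at 37C, then lysed for luciferase measurement.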
Vaccinia mCherry: vaccinia inhibition (mCherry reporter). Potency, µM (titrated, usually from 36.5 µM), actives largely listed as inhibitors. 0.63% of 310,000 active. Vaccinia virus mCherry reporter infection, fluorescence; calls by dose curve; tested in A549 cells; also: nearly all actives have a fitted effect of over 35% in size
Lassa entry inh: blocks Lassa virus binding to or entry into cells. 1.2% of 300,000 active. Potency, µM (series often up to 37.9 µM), hits mostly inhibitors. Lassa virus pseudotype entry inhibition, cell reporter; calls by dose curve; tested in HEK293 cells; also: nearly all actives have a fitted effect of over 50% in size
Marburg entry inh: inhibitors of Marburg virus binding or cell entry. 1.8% of 300,000 active. AID 540276. Potency, µM (titrated, usually from 37.8 µM), hits mostly inhibitors. Marburg virus pseudotyped entry inhibition, cell reporter; calls by dose curve; tested in HEK293 cells
Vaccinia Venus: vaccinia inhibition (Venus reporter) | Vaccinia virus Venus reporter expression, fluorescence | Potency, µM (doses to about 36.5 µM), most hits filed as inhibitors | 0.46% of 330,000 active; calls by dose curve; tested in A549 cells; also: nearly all actives have a fitted effect of over 30% in size
HCV inhibitor: inhibitors of hepatitis C virus infection. 3.4% of 340,000 active. Potency, µM (top dose mostly 41.8 µM), actives largely listed as inhibitors. Huh7.5.1 HCVcc-Cre infection, luciferase reporter, 44 h; active = well fitted inhibition curve with a large enough effect; inconclusive = small, poorly fitted or top-dose-only effect, or another doubt; inactive = no such curve, though single readings can be large or run the other way
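Infectious HCVcc-Cre (~0.5 moi) was added to cells just after compound, with cells seeded 4 h earlier at 1,000 per well. Luciferase activity after 44 h culture reported infection; substrate was incubated 15 min at room temperature before reading.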
Numbers stand for hits; . = inactive; ? = inconclusive; / = not tested or not shown; ! = a repeat was not active.

SMILES	HCMV inh	Vaccinia mCherry	Lassa entry inh	Marburg entry inh	Vaccinia Venus	HCV inhibitor
COc1ccc(OC)c(CN2CCCC(c3nc(-c4ccncc4)ncc3-c3ccccc3C)C2)c1 (stereo not drawn)	/	.	/	/	.	/
COc1ccccc1C(=O)Nc1c(C(=O)Nc2ccccc2F)oc2ccccc12	.	.	.	?	.	/
COc1cccc(-c2nc(-c3ccc4c(c3)NC(=O)CO4)cs2)c1	.	.	.	?	.	14µM
CCOc1ccc(NC(=O)c2ccccc2NC(=O)CNC2CCCC(C)C2C)cc1 (stereo not drawn)	-66	/	/	/	/	.
CSCc1ccc(C(=O)N2CCC(N3CCC(C(=O)NC(C)C)CC3)CC2)o1	-64	.	.	.	.	.
CC(=O)/C=C/c1ccccc1Oc1c(F)c(F)nc(F)c1F	-67	/	/	/	/	.
CCc1ccc2c(c1)c(=O)c(S(=O)(=O)c1ccc(F)cc1)cn2CC(=O)Nc1ccc(C)cc1C	.	.	?	.	.	/
Cc1cc([N+](=O)[O-])ccc1-c1ccc(/C=N/NC(=O)c2ccc(Br)o2)o1	-89	/	/	/	/	?
COc1ccccc1/C=C(/C(=O)OCC(=O)Nc1ccccc1C)c1ccccc1	-61.7	/	?	.	/	.
COc1cccc(Cn2c(CNC(=O)Cc3cccc(C)c3)nc3cccnc32)c1	?	.	.	/	.	/
O=[N+]([O-])c1ccc2nc(-c3ccc(Cl)cc3)[nH]c2c1	-61.7	/	?	?	/	.
Cn1cc(S(=O)(=O)c2ccccc2)c(=O)c2cc(F)c(N3CCN(c4ccccc4)CC3)cc21	.	.	.	/	.	/
O=C(NNC(=O)c1cccnc1SCc1cccc([N+](=O)[O-])c1)c1ccc(F)cc1	-92	.	?	?	.	?
O=C(CCS(=O)(=O)c1ccc(Br)cc1)N1CCN(Cc2ccccc2)CC1	.	/	.	.	?	.
CCOc1ccccc1N(C)C(=O)c1sc2nc3n(c(=O)c2c1C)CCCC3	.	.	.	/	.	/
Cc1ccccc1NC(=O)c1cc2c(C)nc3ccccc3c2o1	-83	.	.	.	.	?
O=C(Nc1ccc(Cl)cc1)Nc1nnc(CSCc2ccc(Cl)cc2)s1	-67	/	/	/	/	5µM
CC(=O)c1ccc(N2CCN(S(=O)(=O)c3c(C)nc4sc(C)cn4c3=O)CC2)cc1	.	.	.	/	.	/
O=c1cc(NS(=O)(=O)c2ccccc2)nc(SCc2ccc(Cl)cc2)[nH]1	.	.	.	?	.	?
CCOc1ccc(C2C(=O)N(C3CCCCCC3)CC(=O)N2Cc2ccc(C)cc2)cc1OC (stereo not drawn)	?	.	?	/	.	/
CC1CCN(C(C)C(=O)Nc2cc(S(=O)(=O)N3CCCCC3)ccc2Cl)CC1 (stereo not drawn)	?	.	.	.	.	16µM
COc1ccc(C(CC(=O)Nc2ccc(Cl)cc2F)NC(=O)C(F)(F)F)cc1 (stereo not drawn)	-89.2	/	.	.	/	.
Cc1cccc(CN2C(=O)c3ccccc3Sc3ccc(C(=O)NCCCN4CCOCC4)cc32)c1	-64!	.	.	/	.	.
COc1cccc(CN2C(=O)NC(C)(C3CCN(Cc4ccc(C)o4)CC3)C2=O)c1OC (stereo not drawn)	/	.	/	/	.	/
CCCNC(=O)CN1C(=O)c2c(c3ccccc3n2C)C1c1ccc(OC)cc1 (stereo not drawn)	?	.	.	/	.	/
SMILES	HCMV inh	Vaccinia mCherry	Lassa entry inh	Marburg entry inh	Vaccinia Venus	HCV inhibitor
O=[N+]([O-])c1ccc(Oc2cccc3cccnc23)c([N+](=O)[O-])c1	-69.0	?	?	?	.	.
CCOC(=O)CSc1nc(N)c(C#N)c(-c2cccs2)c1C#N	.	.	.	?	.	.
O=C(/C=C/c1cccc([N+](=O)[O-])c1)NC(=S)Nc1ccc(CN2CCOCC2)cc1	-72	.	?	.	.	.
O=C(Nc1ccccc1F)N1CC(=O)N2[C@H](CO)[C@H](c3ccc(Br)cc3)[C@@H]2C1	.	/	/	/	/	/
CCOc1ccc2nc(N3CCN(C(=O)CS(=O)(=O)c4ccc(F)cc4)CC3)sc2c1	?	.	?	/	?	/
COc1cc2[nH]c(=O)n(CCC(=O)N3CCc4ccccc4C3)c(=O)c2cc1OC	.	.	.	.	.	.
CCOc1ccc(CNC(=O)CCn2c(=O)c3cccn3c3cccnc32)cc1	?	.	.	/	.	/
COc1ccc(C(O)(CCc2ccccc2)CCN2CCCCC2)cc1 (stereo not drawn)	.	.	?	?	.	32µM
Cc1ccc2c(c1)nnn2C1CCN(S(=O)(=O)c2ccc(C(=O)O)cc2)CC1	-67	.	.	.	.	.
COc1ccc(-n2nc3c(N4CCC(C(=O)NCc5cccc(C)c5)CC4)nnc(C)c3c2C)cc1	-99.9	/	/	/	/	?
